Assay outcomes deposited in PubChem BioAssay by National Center for Advancing Translational Sciences (NCATS).
Sampled rows, rich in hits. Any-hit rate of the full collection: about 10%.
G9a block: inhibitors of human histone lysine methyltransferase G9a. Q96KQ7. actives 8.8% (n = 350,000). Potency, µM (highest dose often 102 µM), actives largely listed as inhibitors. G9a H3K9 monomethylation, AlphaScreen, 2 h; also: nearly all actives have a fitted effect of over 75% in size
Target sequence (Q96KQ7 913-1193 limits assumed): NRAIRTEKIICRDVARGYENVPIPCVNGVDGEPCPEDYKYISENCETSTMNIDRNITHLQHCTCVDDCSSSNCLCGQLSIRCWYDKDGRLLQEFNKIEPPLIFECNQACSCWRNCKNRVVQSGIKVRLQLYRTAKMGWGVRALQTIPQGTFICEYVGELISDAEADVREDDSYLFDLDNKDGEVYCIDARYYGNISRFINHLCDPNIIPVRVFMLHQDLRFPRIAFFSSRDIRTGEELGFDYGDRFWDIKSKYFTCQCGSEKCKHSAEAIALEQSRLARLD
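Methyltransferase reactions run at room temperature for 2 h (20 nM enzyme, 500 nM biotin-H3K9 peptide, 20 uM SAM) after a 15 min compound preincubation; product detected by AlphaScreen beads and anti-H3K9me1 antibody.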
VDR inh: inhibitors of human vitamin D receptor; VDR-SRC2-3 peptide fluorescence polarization, 2 h; AID 504847; actives 0.93% (n = 400,000); Potency, µM, actives largely listed as inhibitors
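FP read-out; VDR + SRC2-3 coactivator peptide; 23 nl compound by pintool; 2 h RT incubation; reagents held at 4 deg C, protected from light.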
MmCpn inh: inhibitors of Methanococcus maripaludis chaperonin TRiC (MmCpn); actives 0.031% (n = 330,000); Potency, µM (titrated, usually from 76.9 µM), most hits filed as inhibitors; purified Mm-Cpn ATPase, ADP Transcreener TR-FRET; AID 504842; also: nearly all actives have a fitted effect of over 80% in size
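TR-FRET (320 nm excitation; 590 and 665 nm emission) reports ADP made from 10 uM ATP by 25 nM enzyme; compounds were preincubated 10 min, reaction run 30 min, both at 37°C.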
Sfp inh: blocks B. subtilis Sfp PPTase activity; Biochemical Sfp PPTase activity, qHTS; Q9F4F7; actives 3.5% (n = 310,000); Potency, µM, actives largely listed as inhibitors;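 also: the enzyme is Sfp with the accession as filed and its product quenches rhodamine fluorescence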
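Reaction rates are the 30-min fluorescence difference (ex 525, em 598 nm) in wells containing 15 nM Sfp, 5 uM rhodamine-CoA and 12.5 uM BHQ-2-YbbR at pH 7.6 with 10 mM MgCl2.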
CCT modulator: changes cytosolic chaperonin activity; purified chaperonin ATPase assay, HTRF ADP detection, 30 min; activity change, % (no concentration beside the values), hits read low; actives 0.3% (n = 360,000); in the data active = activity change below about -30%
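TRiC at 40 or 20 nM final (batch-dependent) in 30 mM Tris pH 7.4, 100 mM KCl, 5 mM MgCl2, 1 mM DTT, with compound at single 76 uM and 10 uM ATP, 30 min at 37 deg C. ADP detected by HTRF Transcreener, 665/615 ratio.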
PLK1 PBD inh: blocks phosphopeptide binding to human PLK1 polo-box domain; P53350; Plk1 PBD binding of FITC phosphopeptide, fluorescence polarization; Potency, µM, actives largely listed as inhibitors; actives 2.8% (n = 360,000); also: series mostly up to about 57 µM; nearly all actives have a fitted effect of over 65% in size
Numbers stand for hits; i = inactive; ? = inconclusive; nt = not tested or not shown; ! = not confirmed by another sample; [ ] = dose if it differs, or a comment. Unless noted, calls follow the shape of the dose curve; as a rule, active = well fitted curve in the direction sought with a large enough effect; inconclusive = small, poorly fitted or top-dose-only effect, or another doubt; inactive = no such curve, though single readings can be large; an effect the other way counts as inactive or inconclusive.

SMILES	G9a block	VDR inh	MmCpn inh	Sfp inh	CCT modulator	PLK1 PBD inh
COc1ccc(CN2C(=O)NC3(CCCCCC3)C2=O)cc1F	i	i	i	i	i	3.4µM
Cc1cccc(C2N(c3ccc(F)cc3)C(=O)C3CCCN32)c1 (configuration not stated)	nt	i	nt	nt	i	i
COc1ccc(-n2cc(-c3ccccc3)c3c(NCCCN4CCOCC4)ncnc32)cc1	50µM	i	i	i	i	i
Cc1ccc2c(c1)sc(-c1ccc(N(C)C)cc1)[n+]2C	50.1µM	i	i	i	i	i
Cc1ccc(NC(=O)C2CCCN(S(=O)(=O)c3ccc4c(c3)CCCC(=O)N4)C2)cc1N(C)C (configuration not stated)	i	i	nt	nt	nt	nt
C/C(CC(=O)NCc1ccc(F)cc1)=N\NC(N)=S	?	i	i	56µM	i	i
O=C(O)c1cccc(N/N=C/c2cccc3ccccc23)c1	35µM	i	i	i	i	?
COc1cc(/C=C2/SC(=S)N(CC(=O)Nc3nc4ccccc4s3)C2=O)cc(OC)c1OC	i	i	i	i	i	i
Cc1ccc2c(C)ccc(O)c2n1	3.5µM	i	i	45µM	i	i
COc1ccc(CN2CCNC(=O)C2CC(=O)N(C)CCC2CCOCC2)c(OC)c1 (configuration not stated)	i	i	i	i	i	i
c1csc(CNc2ncncc2-c2ccoc2)c1	i[0.501 µM]	50.1µM	nt	i	nt	nt
CCCCC/C=C\C/C=C\C/C=C\C=C\C(O)CCCC(=O)O (configuration not stated)	nt	i	nt	i	nt	nt
CN(C)c1ccc(C(CNC(=O)c2ccc(-c3ccccc3)cc2)N2CCOCC2)cc1 (configuration not stated)	14.1µM	nt	i	nt	nt	nt
C=CCNc1nc(-c2ccccc2)c(C(=O)OCC)cc1C#N	i[2.33 µM]	i	i	i	i	23.8µM
CN1CCN(C(=O)CCC(=O)O)CC1	nt	i	i	i	i	i
COCc1cc(N2CCCCC2)nc(-c2ccccc2)n1	i	?	i	i	i	27µM
Cc1ccc(S(=O)(=O)NCCc2nnc3ccc(SCc4ccccc4C)nn23)cc1	i	i	nt	nt	nt	nt
CCCCOC(OCCCC)[C@H](O)CSc1ccc2ccccc2c1	nt	nt	nt	i	nt	nt
O=C1S/C(=C\C=C\c2ccco2)C(=O)N1c1ccc(O)cc1	40µM	i	i	?	i	i
Cc1ccc(S(=O)(=O)N/N=C/c2ccc(C(=O)O)cc2)cc1	11µM	i	i	i	i	i
COc1ccc(C)c2sc(N(CCCN(C)C)C(=O)CS(=O)(=O)c3ccc(F)cc3)nc12	i	i	i	nt	i	i
CN(C)c1ccc(C(CNC(=O)c2ccccc2C(F)(F)F)N2CCOCC2)cc1 (configuration not stated)	i	i	nt	nt	nt	nt
CCCC(=O)Nc1ccc(-c2nc3ncccc3o2)cc1C	i	i	nt	nt	nt	nt
N#Cc1c2c(c(-c3ccccc3Cl)[nH]c1=S)CCCC2	i[12.7 µM]	i	i	?	i	17µM
CN1/C(=C\C(=O)c2ccco2)C(C)(C)c2ccccc21	?	?	i	?	i	i
CCC(=O)Nc1nnc(S(=O)(=O)N2CCCCCC2)s1	10µM!	i	i	i	i	i
CC(NC(=O)CCCC1=NS(=O)(=O)c2ccccc2N1)c1ccccc1 (configuration not stated)	i	i	nt	nt	nt	nt
COc1cc(Cl)c(C)cc1NC(=O)Cn1ncc2c([nH]c3ccccc32)c1=O	i	i	nt	nt	nt	nt
N/C(=N\OC(=O)c1ccc(Br)o1)c1ccccn1	20µM	i	i	i	i	i
Cc1ccccc1Nc1nnc(SCC(=O)c2c(N)n(C3CC3)c(=O)[nH]c2=O)s1	10µM	i	i	nt	i	i
